From PubChem BioAssay
GRP78 ERSR act – inducers of ER stress response in human glioma cells; U87-MG GRP78 promoter luciferase reporter, 16 h; Potency, µM, most hits filed as activators; 420,000 tested, 0.02% active; further: series mostly up to about 76 µM; nearly all actives have a fitted effect of over 35% in size
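ERSR induction read as luciferase luminescence (Bright-Glo, 10 min at room temperature) in stably transfected human U87-MG glioma cells exposed to compounds for 16 h, using GRP78 as sensor.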
ALOX12 inh – inhibitors of human 12S-lipoxygenase ALOX12. P18054. purified 12hLO, xylenol orange hydroperoxide absorbance. Potency, µM (top dose mostly 108 µM), hits mostly inhibitors. 580,000 tested, 1.1% active
Target sequence (P18054 whole entry, looked up): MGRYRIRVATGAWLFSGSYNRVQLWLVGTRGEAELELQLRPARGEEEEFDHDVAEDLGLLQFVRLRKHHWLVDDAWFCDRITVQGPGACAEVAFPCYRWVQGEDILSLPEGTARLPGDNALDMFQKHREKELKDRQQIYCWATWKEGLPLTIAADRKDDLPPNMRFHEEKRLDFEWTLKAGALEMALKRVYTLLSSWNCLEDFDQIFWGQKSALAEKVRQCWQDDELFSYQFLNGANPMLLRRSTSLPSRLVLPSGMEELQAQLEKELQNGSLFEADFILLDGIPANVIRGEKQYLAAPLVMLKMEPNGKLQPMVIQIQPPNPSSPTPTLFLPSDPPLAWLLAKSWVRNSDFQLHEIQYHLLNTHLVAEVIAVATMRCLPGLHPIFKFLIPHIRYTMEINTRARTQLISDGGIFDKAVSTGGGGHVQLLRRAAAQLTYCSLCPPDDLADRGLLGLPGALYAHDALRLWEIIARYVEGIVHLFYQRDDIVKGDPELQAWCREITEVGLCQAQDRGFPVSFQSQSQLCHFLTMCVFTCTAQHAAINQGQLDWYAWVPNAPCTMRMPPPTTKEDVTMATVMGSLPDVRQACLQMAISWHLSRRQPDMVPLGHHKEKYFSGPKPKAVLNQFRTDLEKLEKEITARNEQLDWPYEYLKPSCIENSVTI
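Purified human 12hLO at 150 nM in 25 mM Hepes, 0.01% Triton X-100, pH 7.0, preincubated 15 min at room temperature with compound. Reaction started with 40 uM arachidonic acid, 30 min at room temperature. Hydroperoxide measured by Fe-xylenol orange, 573/405 nm absorbance ratio.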
VDR inhibitor – blocks the human vitamin D receptor | VDR-SRC2-3 peptide fluorescence polarization, 2 h | Potency, µM, most hits filed as inhibitors | 400,000 tested, 0.93% active
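Fluorescence polarization assay of small-molecule disruption of VDR binding to coregulator peptide SRC2-3. Compounds and controls pin-transferred, then read after 2 h incubation at ambient room temperature.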
Sfp PPTase inh – Sfp phosphopantetheinyl transferase inhibition; Biochemical Sfp PPTase activity, qHTS; Potency, µM, actives largely listed as inhibitors; 310,000 tested, 3.5% active; AID 1490;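 further: the enzyme is Sfp with the accession as filed and its product quenches rhodamine fluorescence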
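Step 1, compound plus 15 nM Sfp-PPTase, 15 min, room temperature. Step 2, add rhodamine-CoA (5 uM) and BHQ-2-YbbR (12.5 uM). Step 3, read 525/598 nm fluorescence at 0 and 30 min.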
G9a block – G9a (human) methyltransferase inhibition; Q96KQ7; Potency, µM (titrated, usually from 102 µM), usual class: inhibitors; G9a H3K9 monomethylation, AlphaScreen, 2 h; 350,000 tested, 8.8% active; AID 504332; further: nearly all actives have a fitted effect of over 75% in size
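Quantitative HTS format: methyltransferase activity on a biotin-tagged H3K9 peptide is measured by AlphaScreen, using a rabbit anti-monomethyl-H3K9 antibody with streptavidin donor and anti-IgG acceptor beads. Final levels are 20 nM enzyme, 500 nM peptide, 20 uM SAM; 2 h RT.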
Numbers stand for hits; i = inactive; ? = inconclusive; nt = no result shown; ! = not active in a repeat; [ ] = another dose, or the depositor's remark. The entries come from a sample that favours hits as a whole. The call rests on the fitted dose curve; in most records, active means well fitted curve in the direction sought with a large enough effect; inconclusive means small, poorly fitted or top-dose-only effect, or another doubt; inactive means no such curve, though single readings can be large; an effect the other way counts as inactive or inconclusive.

SMILES	GRP78 ERSR act	ALOX12 inh	VDR inhibitor	Sfp PPTase inh	G9a block
Cc1ccc(CNC(=O)CCC2CCCN(C(=O)CCC(F)(F)F)C2)o1 (configuration not stated)	i	i	i	?	50µM
CCN(CC)C(=O)C1CCCN(C/C(C)=C/c2ccccc2)C1 (configuration not stated)	i	?	i	79.4µM	15.8µM
COc1ccc(-c2csc(/C(C#N)=C\c3ccccc3C(F)(F)F)n2)cc1	nt	i	nt	nt	nt
O=C1Cc2ccccc2C(=O)N1CCc1ccccc1	i	i	i	i	31.6µM
O=[N+]([O-])c1ccc(Cl)c(C2Nc3cccc4cccc(c34)N2)c1	i	i	i	?	13µM
O=C(O)c1ccccc1/C=N/n1c(C2CCCCC2)n[nH]c1=S	i	?	?	i	22.4µM
COc1cccc(/C=N/NC(=S)Nc2cccc(C(=O)O)c2)c1O	i	?	i	i	40µM
O=C1CC(c2ccccc2)N(C(=O)CNC(=O)c2cc3ccccc3[nH]2)CCCCCN1 (configuration not stated)	nt	i	nt	nt	nt
O=C(CSc1ncccn1)N1CCCCCC1	i	i	i	nt	nt
O=C(CCc1nc(C2CCCN2Cc2ccc3[nH]ccc3c2)no1)N1CCCC1 (configuration not stated)	nt	i	nt	nt	nt
COc1ccc2[nH]c(C)c(CCN(Cc3cccs3)C(=S)Nc3cccc(F)c3)c2c1	i	nt	i	40µM	?
CCCCn1c(-c2ccc([N+](=O)[O-])cc2)n[nH]c1=S	i	?	i	i	?
COc1ccc(NC(=O)c2cc(S(=O)(=O)N3CCc4ccccc43)cn2C)cc1Cl	nt	i	nt	nt	nt
C(=C\c1ccccc1)/CSc1nnc(-c2ccncc2)n1Cc1ccco1	i	i	i	50µM	?
CC(C)OC(=O)COc1ccc2c(-c3cc4ccccc4oc3=O)cc(=O)oc2c1	nt	i	nt	nt	nt
CC(=C/c1ccco1)/C=N/NC(=O)Cc1cccn1C	i	?	i	i	?
COc1cccc(NC(=S)N(Cc2ccc(Cl)cc2)Cc2ccc(C(=O)O)cc2)c1	i	40µM	i	i	50µM
Cc1ccc2c(c1)-c1onc(C(=O)Nc3cc(-c4cccc(F)c4)no3)c1CO2	nt	i	nt	nt	nt
CC(Oc1ccc(Br)cc1)C(=O)Nc1nc(-c2ccccn2)cs1 (configuration not stated)	i	?	?	40µM	20µM
S=C(Nc1cccnc1)Nc1cccc2cnccc12	i	i	?	11.2µM	35.5µM
Cc1ccc(-c2csc3nc(CSc4nnc(-c5ccc(Cl)cc5)n4C)[nH]c(=O)c23)cc1	i	i	i	i	22.4µM
O=C(N=Nc1c(O)[nH]c2ccccc12)c1cccs1	i	i	i	i	79µM
Cc1cc(NC(=O)CSc2nnc(-c3ccccc3)n2Cc2ccco2)no1	i	i	i	i	i
CCOC(=O)c1c(NC(C)=O)sc2c(O)c(CN3CCN(CC)CC3)ccc12	i	?	i	i	25µM
COc1ccc(C2C(C(=O)c3ccccc3)N3c4ccccc4C=CC3C2[N+](=O)[O-])cc1 (configuration not stated)	i	?	i	i	35µM
SMILES	GRP78 ERSR act	ALOX12 inh	VDR inhibitor	Sfp PPTase inh	G9a block
COc1ccc(/C=C/c2nc(C#N)c(NCCCN(C)C)o2)cc1OC	nt	i	nt	nt	nt
O=[N+]([O-])c1ccc(CN2CCN(c3ccc4ccccc4n3)CC2)cc1	i	50.1µM	i	i	i
O=C1N/C(=C/c2cccn2-c2ccccc2)C(=O)N1Cc1ccc(F)cc1	i	i	i	45µM	13µM
Cc1cc(C(=O)C(C)OC(=O)C2=NNC(=O)CC2)c(C)n1-c1ccc(OC(F)F)cc1 (configuration not stated)	i	i	i	i	i
COc1ccc(OC)c(NC(=O)c2cn(C)c(=O)c3cc(OC)c(OC)cc23)c1	i	i	i	i	40µM
CS(=O)(=O)NCCCNc1ccc(C(F)(F)F)cc1[N+](=O)[O-]	i	i	i	i	i
Cc1ccc(-c2cnc(SCCNC(=O)c3ccco3)[nH]2)cc1	i	i	i	nt	45µM
O=C(NC1CCN(CCCc2nc3ccccc3o2)CC1)C1CC1	nt	i	nt	nt	nt
O=C(O)c1ccc(N/N=C/C=C/c2ccccc2[N+](=O)[O-])cc1	i	i	i	i	14µM
Cc1ccsc1C=Nc1ccc(O)cc1	?	nt	?	?	13µM
O=[N+]([O-])c1cc(C(F)(F)F)ccc1NCC1CCCO1 (configuration not stated)	i	i	79µM	i	i
Cn1c(=O)c2nc(SCc3ccc(F)cc3)n(C)c2n(C)c1=O	nt	i	nt	nt	nt
CCCCC1CCC(=O)O1 (configuration not stated)	nt	i	nt	nt	nt
N#C/C(=C(\O)Cc1ccccc1)c1nc2ccccc2[nH]1	i	i	i	i	i[12.7 µM]
CCOc1ccc(CN(CCC#N)C(=S)NC(=O)c2ccccc2)cc1	i	i	i	i	1.41µM
O=C1Nc2ccccc2C1=Nc1ccc(F)cc1	i	nt	?	i	i
CCCOC(=O)/C(=C\C=C\c1ccco1)NC(=O)c1ccccc1	i	35µM	i	50µM	20µM
N#Cc1c(NC(=O)C2CC2)sc2c1CCCCC2	i	?	i	?	89µM
Cc1c(NC(=O)CSC2=C(C#N)C(c3ccccc3F)CC(=O)N2)c(=O)n(-c2ccccc2)n1C (configuration not stated)	i	i	i	i	i[2.33 µM]
CCN1CCN(C(=S)Nc2ccc3nc4n(c(=O)c3c2)CCCCC4)CC1	i	i	i	i	45µM
NNC(=O)c1sc2nc(N3CCOCC3)c3c(c2c1N)CCCC3	i	i	i	i	?
CCOC(=O)N1CCN(S(=O)(=O)c2cc(OCC)c(C)cc2OCC)CC1	nt	i	nt	nt	nt
CCOc1ccc(NC(=O)COc2ccc(C)c(C)c2)c2cccnc12	nt	i	nt	nt	nt
O=C1Nc2ccc(-c3cccs3)cc2C(=O)N2CC[C@H](NS(=O)(=O)c3cccs3)[C@@H]12	nt	i	nt	nt	nt
COc1ccc(-c2ccc3ncn(C)c(=O)c3n2)cc1OC	nt	i	nt	nt	nt
SMILES	GRP78 ERSR act	ALOX12 inh	VDR inhibitor	Sfp PPTase inh	G9a block
O=C1Nc2ccccc2CC12CN(Cc1ccc(F)c(F)c1F)C2	nt	i[6.33 µM]	nt	nt	nt
CC(=O)Nc1ccc(S(=O)(=O)N2CCN(C)CC2)cc1	i	i	i	i	i
C[C@@H]1O[C@@H](O[C@H]2[C@H](Oc3cc(O)c4c(c3)OC(c3ccc(O)cc3)CC4=O)O[C@H](CO)[C@@H](O)[C@@H]2O)[C@H](O)[C@H](O)[C@H]1O (some centres not stated)	i	i	i	nt	i
CC(C)(C)NC(=O)C(c1ccncc1)N(Cc1ccc(F)cc1)C(=O)c1ccc(-c2ccccc2)[nH]1 (configuration not stated)	i	i	?	i	28µM
CC(C(=O)Nc1ccccc1C(=O)N1CCCC1)n1nnc2ccccc21 (configuration not stated)	i	i	i	i	18µM
CC(=O)Nc1cc(-c2ccc(=O)n(CC(=O)Nc3c(C)cc(C)cc3C)n2)ccc1C	nt	i	nt	nt	nt
COC(CNC(=O)CC(C)C)c1ccccc1 (configuration not stated)	nt	i	nt	nt	nt
CCc1ccc(N(C(C)=O)c2nc(CCl)cs2)cc1	i	?	i	i	17.8µM
CC1CC(C)(C)NC(=O)O1 (configuration not stated)	i	i	i	i	i
O=C(CCl)N1c2ccccc2Sc2c1ccc1ccccc21	?	35µM	?	nt	nt
